Source: PubChem BioAssay (NCATS)
Several values for one entry are separate records, joined by “and”; a condition that tells them apart may be missing. Identical values can stand only once. Records with an inconclusive call do not appear. Values without a mark were called inactive. Activity calls are given as the source filed them. Unless noted, the call rests on the fitted dose curve; in most records, active means well fitted curve in either direction with a large enough effect (not every such curve was filed as active); inconclusive means small, poorly fitted or top-dose-only effect, or another doubt; inactive means flat fitted curve, though single readings scatter.

assay: Cell Viability - SK-N-SH (AID 435; calls by dose curve;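 further: potency means the concentration at half of the fitted maximal effect; compound exposure lasted 40 h at 37 °C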); details: SK-N-SH neuroblastoma cell viability qHTS
Procedure, shortened: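 SK-N-SH neuroblastoma cells (1500/well) treated 40 h at 37 °C in complete medium; viability read as cellular ATP by CellTiter-Glo luminescence. Normalized to DMSO and 100 uM tamoxifen; AC50 from Hill fits of qHTS concentration-response.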

| SMILES | Potency |
| --- | --- |
| CC(=O)Nc1ccc(O)cc1 | > 92 µM |
| Cc1ccc(C)c(OCCCC(C)(C)C(=O)O)c1 | > 92 µM |
| c1ccc2[nH]c(-c3cscn3)nc2c1 | > 92 µM |
| CCCc1cc(=O)[nH]c(=S)[nH]1 | > 92 µM |
| Nc1ccc(S(N)(=O)=O)cc1 | > 92 µM |
| CCc1nc(N)nc(N)c1-c1ccc(Cl)cc1 | 25.6 µM (active) |
| NS(=O)(=O)c1cc(C(=O)O)c(NCc2ccco2)cc1Cl | > 92 µM |
| COc1c2occc2cc2ccc(=O)oc12 | > 92 µM |

assay: NFAT Signaling Pathway (AID 444); details: Jurkat NFAT-bla M1, carbachol, beta-lactamase ratio, 5 h; at 17.2 µM (top of the series);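 further: carbachol stimulus at about its EC50 of 1 µM final; on the % scale 0 is the no-effect control and ±100 the full control effect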
Procedure, shortened: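 Jurkat cells carrying an NFAT-driven β-lactamase reporter and co-transfected muscarinic M1 receptor were treated with compound plus carbachol (1 uM final, an EC50 level) for 5 h at 37 °C. CCF4 loading followed for 1 h at RT; 460/530 nm ratio gave %activity.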

| SMILES | activity change, negative = inhibition |
| --- | --- |
| Cc1c(OCC(F)(F)F)ccnc1CS(=O)c1nc2ccccc2[nH]1 (stereo not given) | -20.4% and -11.1% |
| N=C(N=C(N)N)N1CCOCC1 | -6.61% |
| O=C(NCC1CCCCN1)c1cc(OCC(F)(F)F)ccc1OCC(F)(F)F (stereo not given) | -8.46% |
| CC(C)Oc1ccc2c(=O)c(-c3ccccc3)coc2c1 | 5.32% |
| Cc1ccc(C)c(OCCCC(C)(C)C(=O)O)c1 | 0.602% and 17.8% |
| CC1(C)NC(=O)N(c2ccc([N+](=O)[O-])c(C(F)(F)F)c2)C1=O | -3.85% |
| c1ccc2[nH]c(-c3cscn3)nc2c1 | -19.5% and -28.1% |
| CCOc1cc(CC(=O)N[C@@H](CC(C)C)c2ccccc2N2CCCCC2)ccc1C(=O)O | -1.28% |
| CC(C)[N+]1(C)[C@@H]2CC[C@H]1CC(OC(=O)C(CO)c1ccccc1)C2 (stereo not given in full) | -79.9% (active) |
| CCCc1cc(=O)[nH]c(=S)[nH]1 | -2.4% and 6.45% |
| Nc1ccc(S(N)(=O)=O)cc1 | -0.0158% |
| CCc1nc(N)nc(N)c1-c1ccc(Cl)cc1 | -6.33% and 6.33% |
| CN1C(C(=O)Nc2ccccn2)=C(O)c2sccc2S1(=O)=O | 9.83% |
| O=C(O)c1cccnc1Nc1cccc(C(F)(F)F)c1 | -16.9% and -24.7% |
| NS(=O)(=O)c1cc(C(=O)O)c(NCc2ccco2)cc1Cl | -8.48% |
| CC1Cc2ccccc2N1NC(=O)c1ccc(Cl)c(S(N)(=O)=O)c1 (stereo not given) | 6.17% |
| NC(=NCc1ccccc1)NC(=O)c1nc(Cl)c(N)nc1N | -15.5% |
| COc1ccc2cc([C@H](C)C(=O)O)ccc2c1 | -15.8% and 6.69% and 9.43% |
| COc1c2occc2cc2ccc(=O)oc12 | 0.388% |
| O=c1c(O)c(-c2cc(O)c(O)c(O)c2)oc2cc(O)cc(O)c12 | -3.39% |
| NNc1nncc2ccccc12 | -29.1% |
| CCC1=C(C)CN(C(=O)NCCc2ccc(S(=O)(=O)NC(=O)NC3CCC(C)CC3)cc2)C1=O (stereo not given) | 4.19% |
| Nc1cc(C(Cl)=C(Cl)Cl)c(S(N)(=O)=O)cc1S(N)(=O)=O | -0.14% |
| O=c1c(O)c(-c2ccc(O)cc2O)oc2cc(O)cc(O)c12 | 10% |
| Nc1nc(Cl)nc2c1ncn2[C@H]1C[C@H](O)[C@@H](CO)O1 | 16.6% and 27.4% |
| CCCCN(CCCC)CCC(O)c1cc2c(Cl)cc(Cl)cc2c2cc(C(F)(F)F)ccc12 (stereo not given) | 14.4% |

same assay, conditions: Jurkat NFAT-bla M1, carbachol, beta-lactamase ratio, 5 h; at 38 µM (top of the series)

| SMILES | activity change, negative = inhibition [%] |
| --- | --- |
| Nc1nc(OCc2ccccc2)c2[nH]cnc2n1 | -5.61 |
| Cc1c(OCC(F)(F)F)ccnc1CS(=O)c1nc2ccccc2[nH]1 (stereo not given) | 0.241 |
| COc1ccccc1N1CCN(CCN(C(=O)C2CCCCC2)c2ccccn2)CC1 | 3.68 |
| CC1(C)NC(=O)N(c2ccc([N+](=O)[O-])c(C(F)(F)F)c2)C1=O | 1.13 |
| O=c1ccc2ccc(O)c(O)c2o1 | -9.14 |
| Cc1cccc(C#Cc2ccccc2)n1 | -6.27 |
| O=C(O)c1cccnc1Nc1cccc(C(F)(F)F)c1 | 5.69 |
| NC(=NCc1ccccc1)NC(=O)c1nc(Cl)c(N)nc1N | -27.8 |
| COc1ccc2cc([C@H](C)C(=O)O)ccc2c1 | 0.0959 |
| O=c1c(O)c(-c2cc(O)c(O)c(O)c2)oc2cc(O)cc(O)c12 | 11.8 |
| NNc1nncc2ccccc12 | 8.48 |
| O=c1cc(N2CCOCC2)oc2c(-c3ccccc3)cccc12 | -14.3 |
| CC1(C)C(=O)N(CCN2CCC(C(=O)c3ccc(F)cc3)CC2)c2ccccc21 | -22.8 |
| O=c1c(O)c(-c2ccc(O)cc2O)oc2cc(O)cc(O)c12 | 2.93 |

assay: Stat Signaling Pathway (AID 446); details: ME-180 SIE beta-lactamase reporter, IL-6 stimulated, 5 h; series mostly up to 17.2 µM; activity, negative = inhibition: at the top concentration;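 further: ME-180 cervical cancer cells given 40 pM IL-6 alongside compound; SIE-controlled beta-lactamase reporter measured as 460/530 nm FRET emission ratio; on the % scale 0 is the no-effect control and ±100 the full control effect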
Procedure, shortened: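 Screening format detects activators and inhibitors alike: ME-180 SIE-bla cells stimulated at 40 pM IL-6 for 5 hrs with compound, then dual-emission beta-lactamase read at 405 nm excitation.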

| SMILES | activity, negative = inhibition | outcome |
| --- | --- | --- |
| Nc1nc(OCc2ccccc2)c2[nH]cnc2n1 | -0.525% [at 38 µM] |  |
| CC(=O)Nc1ccc(O)cc1 | 1.29% |  |
| Cc1c(OCC(F)(F)F)ccnc1CS(=O)c1nc2ccccc2[nH]1 (stereo not given) |  | inactive |
| N=C(N=C(N)N)N1CCOCC1 | -6.64% |  |
| O=C(NCC1CCCCN1)c1cc(OCC(F)(F)F)ccc1OCC(F)(F)F (stereo not given) | 10.2% |  |
| CC(C)Oc1ccc2c(=O)c(-c3ccccc3)coc2c1 | 0.931% |  |
| Cc1ccc(C)c(OCCCC(C)(C)C(=O)O)c1 |  | inactive |
| COc1ccccc1N1CCN(CCN(C(=O)C2CCCCC2)c2ccccn2)CC1 | -6.88% [at 38 µM] |  |
| CC1(C)NC(=O)N(c2ccc([N+](=O)[O-])c(C(F)(F)F)c2)C1=O |  | inactive |
| c1ccc2[nH]c(-c3cscn3)nc2c1 |  | inactive |
| CCOc1cc(CC(=O)N[C@@H](CC(C)C)c2ccccc2N2CCCCC2)ccc1C(=O)O | -8.1% |  |
| CC(C)[N+]1(C)[C@@H]2CC[C@H]1CC(OC(=O)C(CO)c1ccccc1)C2 (stereo not given in full) | -1.16% |  |
| O=c1ccc2ccc(O)c(O)c2o1 | -13.8% [at 38 µM] |  |
| CCCc1cc(=O)[nH]c(=S)[nH]1 |  | inactive |
| Nc1ccc(S(N)(=O)=O)cc1 | 25.4% |  |
| Cc1cccc(C#Cc2ccccc2)n1 | -24.8% [at 38 µM] |  |

| SMILES | activity, negative = inhibition | outcome |
| --- | --- | --- |
| CCc1nc(N)nc(N)c1-c1ccc(Cl)cc1 |  | inactive |
| CN1C(C(=O)Nc2ccccn2)=C(O)c2sccc2S1(=O)=O | -3.22% |  |
| O=C(O)c1cccnc1Nc1cccc(C(F)(F)F)c1 |  | inactive |
| NS(=O)(=O)c1cc(C(=O)O)c(NCc2ccco2)cc1Cl | -3.49% |  |
| CC1Cc2ccccc2N1NC(=O)c1ccc(Cl)c(S(N)(=O)=O)c1 (stereo not given) | 0.161% |  |
| NC(=NCc1ccccc1)NC(=O)c1nc(Cl)c(N)nc1N |  | inactive |
| COc1ccc2cc([C@H](C)C(=O)O)ccc2c1 |  | inactive |
| COc1c2occc2cc2ccc(=O)oc12 | -9.24% |  |
| O=c1c(O)c(-c2cc(O)c(O)c(O)c2)oc2cc(O)cc(O)c12 |  | inactive |
| NNc1nncc2ccccc12 |  | inactive |
| CCC1=C(C)CN(C(=O)NCCc2ccc(S(=O)(=O)NC(=O)NC3CCC(C)CC3)cc2)C1=O (stereo not given) | -16.4% |  |
| O=c1cc(N2CCOCC2)oc2c(-c3ccccc3)cccc12 | -17% [at 38 µM] |  |
| Nc1cc(C(Cl)=C(Cl)Cl)c(S(N)(=O)=O)cc1S(N)(=O)=O | 3.17% |  |
| CC1(C)C(=O)N(CCN2CCC(C(=O)c3ccc(F)cc3)CC2)c2ccccc21 | -9.51% [at 38 µM] |  |
| Nc1nc(Cl)nc2c1ncn2[C@H]1C[C@H](O)[C@@H](CO)O1 |  | inactive |
| CCCCN(CCCC)CCC(O)c1cc2c(Cl)cc(Cl)cc2c2cc(C(F)(F)F)ccc12 (stereo not given) | -0.14% |  |
